# The campaign covered roughly 350,000 compounds. About 840 (0.24%) were called active. No stated cut-off is given here; in the data, active means inhibition above about 10%; inactive means the rest. Only a selection was taken, and actives are over-represented in it overall.
# Molecular target: Toxin B (Clostridioides difficile) (UniProt P18177)
# Assay: TcdB glycohydrolase inhibitors, primary screen, biochemical, single point, plate reader (AID 652162)
# Details: TcdB glycohydrolase enzymatic assay, at 9.99 µM, hits give high values
# Sequence of Toxin B (Clostridioides difficile) (P18177 whole entry, looked up): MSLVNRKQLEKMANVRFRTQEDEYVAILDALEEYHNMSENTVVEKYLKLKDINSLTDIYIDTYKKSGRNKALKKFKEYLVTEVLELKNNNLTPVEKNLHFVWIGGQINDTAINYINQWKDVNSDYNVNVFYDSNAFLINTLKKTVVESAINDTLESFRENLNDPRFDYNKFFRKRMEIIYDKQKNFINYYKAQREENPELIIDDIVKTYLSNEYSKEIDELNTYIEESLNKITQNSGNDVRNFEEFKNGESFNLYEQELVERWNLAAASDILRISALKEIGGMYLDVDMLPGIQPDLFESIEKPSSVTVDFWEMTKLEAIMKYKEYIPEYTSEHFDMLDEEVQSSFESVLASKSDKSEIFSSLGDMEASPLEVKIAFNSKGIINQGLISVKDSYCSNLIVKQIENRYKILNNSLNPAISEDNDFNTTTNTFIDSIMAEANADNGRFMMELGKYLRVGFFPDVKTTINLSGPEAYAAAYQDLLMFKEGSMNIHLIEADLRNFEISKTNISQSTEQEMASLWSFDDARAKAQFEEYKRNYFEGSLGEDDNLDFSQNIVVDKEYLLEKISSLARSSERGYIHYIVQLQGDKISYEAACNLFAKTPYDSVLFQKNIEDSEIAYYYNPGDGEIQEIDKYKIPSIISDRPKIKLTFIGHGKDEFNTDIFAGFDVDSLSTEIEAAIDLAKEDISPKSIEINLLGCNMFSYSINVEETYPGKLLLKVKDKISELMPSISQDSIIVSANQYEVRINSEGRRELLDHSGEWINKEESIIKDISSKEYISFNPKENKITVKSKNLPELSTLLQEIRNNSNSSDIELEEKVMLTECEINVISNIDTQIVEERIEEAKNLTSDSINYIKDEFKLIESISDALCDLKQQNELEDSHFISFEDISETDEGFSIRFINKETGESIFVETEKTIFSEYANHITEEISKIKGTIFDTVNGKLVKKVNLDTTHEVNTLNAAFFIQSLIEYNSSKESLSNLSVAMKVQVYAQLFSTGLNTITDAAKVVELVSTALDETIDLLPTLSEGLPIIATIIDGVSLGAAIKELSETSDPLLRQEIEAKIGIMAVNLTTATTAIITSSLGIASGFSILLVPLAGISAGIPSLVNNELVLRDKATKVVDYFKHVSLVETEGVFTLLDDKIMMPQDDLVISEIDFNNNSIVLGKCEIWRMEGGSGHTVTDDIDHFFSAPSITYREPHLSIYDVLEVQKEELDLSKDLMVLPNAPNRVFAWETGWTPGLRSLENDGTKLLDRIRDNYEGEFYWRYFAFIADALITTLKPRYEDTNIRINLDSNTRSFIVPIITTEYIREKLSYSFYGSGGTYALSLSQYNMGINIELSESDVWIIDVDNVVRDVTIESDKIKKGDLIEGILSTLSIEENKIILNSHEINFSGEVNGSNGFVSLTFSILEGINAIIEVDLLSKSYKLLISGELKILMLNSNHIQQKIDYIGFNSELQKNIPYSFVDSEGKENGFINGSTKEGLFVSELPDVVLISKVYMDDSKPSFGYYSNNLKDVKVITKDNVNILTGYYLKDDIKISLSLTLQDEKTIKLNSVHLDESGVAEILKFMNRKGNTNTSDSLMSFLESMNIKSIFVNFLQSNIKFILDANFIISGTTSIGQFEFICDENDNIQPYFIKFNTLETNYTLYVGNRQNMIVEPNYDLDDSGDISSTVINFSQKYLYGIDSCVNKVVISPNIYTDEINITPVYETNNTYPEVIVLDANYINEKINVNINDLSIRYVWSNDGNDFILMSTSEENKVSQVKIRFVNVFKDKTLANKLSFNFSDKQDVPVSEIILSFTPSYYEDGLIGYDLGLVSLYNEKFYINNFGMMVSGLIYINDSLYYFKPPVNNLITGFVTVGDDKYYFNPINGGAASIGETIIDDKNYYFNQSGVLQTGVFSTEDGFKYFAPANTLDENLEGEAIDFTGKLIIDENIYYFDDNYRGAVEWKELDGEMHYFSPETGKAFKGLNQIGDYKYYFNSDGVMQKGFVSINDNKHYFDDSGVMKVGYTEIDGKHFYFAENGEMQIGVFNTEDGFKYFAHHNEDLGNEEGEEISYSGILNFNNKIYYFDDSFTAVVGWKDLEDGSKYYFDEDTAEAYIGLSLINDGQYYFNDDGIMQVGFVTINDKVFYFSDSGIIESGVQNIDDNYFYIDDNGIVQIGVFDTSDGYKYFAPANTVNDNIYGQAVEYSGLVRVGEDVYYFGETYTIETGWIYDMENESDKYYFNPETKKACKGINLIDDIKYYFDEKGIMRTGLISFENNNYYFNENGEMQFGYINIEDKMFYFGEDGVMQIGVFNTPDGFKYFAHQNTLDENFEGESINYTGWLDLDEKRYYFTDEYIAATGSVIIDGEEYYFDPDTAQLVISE
row,SMILES,inhibition
1,N#Cc1ccc(OCC(=O)NC(=O)NC2CCS(=O)(=O)C2)cc1 (stereo unspecified),-2.43% (inactive)
2,CN(CCOc1ccccc1)Cc1nc2cc(Cl)ccc2c(=O)[nH]1,-0.715% (inactive)
3,COc1ccccc1CNC(=O)C[C@@H]1CC[C@H]2[C@@H](COc3ccc(NS(=O)(=O)c4ccc(C)cc4)cc3C(=O)N2C)O1,0.867% (inactive)
4,CCOC(=O)C1=CCC(c2ccc(F)cc2)N(S(=O)(=O)c2ccc(C)cc2)C1 (stereo unspecified),1.19% (inactive)
5,CC(C)NC(=O)N1[C@H](CO)[C@H](c2ccccc2)C12CN(C(=O)Cc1ccccc1)C2,-9.73% (inactive)
6,COCC(=O)Nc1ccc2c(c1)C(=O)N(C)C[C@H](OC)[C@@H](C)CN(C(=O)c1cnccn1)[C@H](C)CO2,0.644% (inactive)
7,O=C(C[C@@H]1C[C@@H]2c3cc(NC(=O)Nc4ccc(F)cc4)ccc3O[C@@H]2[C@H](CO)O1)NCC(F)(F)F,0.33% (inactive)
8,CCS(=O)(=O)N1CCC2(CC1)CN(S(=O)(=O)c1ccc(C)cc1)[C@H](CO)c1[nH]c3cc(OC)ccc3c12,-1.12% (inactive)
9,Cc1noc(C)c1S(=O)(=O)Nc1ccc2c(c1)CC(=O)N([C@@H](C)CO)C[C@@H](C)[C@H](CN(C)S(=O)(=O)c1cccs1)O2,1.18% (inactive)
10,O=C(c1cccc(F)c1)N1CC[C@@H]2[C@H](CO)Nc3ccc(-c4ccccc4)cc3[C@@H]21,-1.25% (inactive)
11,C[C@H]1CN([C@@H](C)CO)C(=O)Cc2cc(NC(=O)Cn3cnnn3)ccc2O[C@H]1CN(C)CC1CC1,0.02% (inactive)
12,Cc1ccc(C)c(OCC(=O)NNC(=O)C2CCC2)c1,1.49% (inactive)
13,O=C(COC(=O)c1cccc(Cl)c1)Nc1ccc2[nH]c(=O)[nH]c2c1,-0.403% (inactive)
14,COC(=O)Cc1ccc(NC(=S)NCc2ccco2)cc1,16% (active)
15,O=C(C[C@H]1C[C@@H]2c3cc(NC(=O)c4ccc5c(c4)OCO5)ccc3O[C@@H]2[C@@H](CO)O1)NCc1cccnc1,-0.896% (inactive)
16,O=C(c1cnccn1)N1CC(=O)N2[C@H](C1)[C@H](c1ccc(/C=C/c3ccccc3)cc1)[C@@H]2CO,0.636% (inactive)
17,CCC(CC)C(=O)N1CC(=O)Nc2ccc(Br)cc2C1c1ccccc1 (stereo unspecified),3.15% (inactive)
18,CC(C)NC(=O)N(C)C[C@@H]1Oc2ccc(NS(=O)(=O)c3ccccc3)cc2C(=O)N([C@@H](C)CO)C[C@H]1C,1% (inactive)
19,Cc1ccc(-c2cnc3c(c2)C(=O)N([C@H](C)CO)C[C@@H](C)[C@H](CN(C)Cc2ccccc2C(=O)O)O3)cc1,0.061% (inactive)
20,CN(c1ccc(O)cc1)c1nc(-c2cccnc2)cs1,14.9% (active)
21,CO[C@H]1O[C@H](CO)[C@@H](OC(=O)Nc2ccc(C(F)(F)F)cc2)[C@H](OC(=O)Nc2ccc3c(c2)OCO3)[C@H]1OC(=O)Nc1ccc2c(c1)OCO2,0.426% (inactive)
22,O=C(N/C(=C\c1ccc(O)cc1)C(=O)N1CCCCC1)c1ccccc1,14.3% (active)
23,CNC[C@H]1Oc2cc(-c3ccc(C(=O)N(C)C)cc3)ccc2S(=O)(=O)N([C@@H](C)CO)C[C@@H]1C,-0.097% (inactive)

row,SMILES,inhibition
1,Cc1ccc(S(=O)(=O)N(C)C[C@@H]2OCCCC[C@@H](C)Oc3ccc(NC(=O)Nc4ccc(C(F)(F)F)cc4)cc3C(=O)N([C@@H](C)CO)C[C@@H]2C)cc1,-1.2% (inactive)
2,CCCC#Cc1ccc([C@@H]2[C@@H](CO)N3C(=O)CN(C(=O)Nc4cccc(F)c4)C[C@H]23)cc1,0.796% (inactive)
3,O=C(OCC(=O)N1CCOCC1)c1ccc(N2CCOCC2)c([N+](=O)[O-])c1,0.627% (inactive)
4,C[C@@H]1CN([C@@H](C)CO)S(=O)(=O)c2ccc(/C=C/c3ccccc3)cc2O[C@H]1CN(C)C(=O)Nc1cc(F)ccc1F,-0.621% (inactive)
5,O=C(NCC[C@H]1CC[C@@H](NS(=O)(=O)c2cccc(Cl)c2)[C@@H](CO)O1)c1cnccn1,-2.69% (inactive)
6,C[C@H](O)C#Cc1ccc([C@@H]2[C@@H](CO)N3CCCCN(C(=O)c4ccncc4)C[C@@H]23)cc1,0.304% (inactive)
7,COCC(=O)N(C)C[C@@H]1Oc2ncc(-c3ccccc3OC)cc2C(=O)N([C@@H](C)CO)C[C@@H]1C,-11.6% (inactive)
8,Cn1c(=O)[nH]c(=O)c2c1[nH]c(=S)n2Cc1ccccc1,20.2% (active)
9,CNC[C@H]1OCCCC[C@H](C)Oc2ccc(NS(=O)(=O)c3ccc(Cl)cc3)cc2C(=O)N([C@@H](C)CO)C[C@@H]1C,0.862% (inactive)
10,C/C=C/c1ccc([C@@H]2[C@@H](CO)N(C(=O)c3ccccc3)C23CN(C(C)=O)C3)cc1,1.41% (inactive)
11,Cc1ccc(NNC(=O)C2CCC2)cc1C,58.9% (active)
12,COc1cccc(OC)c1C(=O)NC(=S)NCc1ccco1,1.13% (inactive)
13,C[C@@H]1CN([C@@H](C)CO)C(=O)c2cc(C#CCN(C)C)cnc2O[C@H]1CN(C)S(=O)(=O)c1cn(C)cn1,1.29% (inactive)
14,COc1ccc(S(=O)(=O)Nc2ccc3c(c2)C(=O)N([C@@H](C)CO)C[C@@H](C)[C@H](CN(C)S(=O)(=O)c2cccs2)O3)cc1,0.284% (inactive)
15,O=C1C=CCCN1C(=O)/C=C/c1ccc(F)cc1,0.919% (inactive)
16,O=C(CSC1c2ccccc2-c2ccccc21)N/N=C/c1ccccc1,2.65% (inactive)
17,O=C(NNC(=O)C1CCC1)c1ccccc1,1.5% (inactive)
18,CC(OC(=O)c1cccnc1Cl)C(=O)NC1CCCCC1 (stereo unspecified),15.9% (active)
19,C/C(=N\NC(=O)CSc1nc2ccccc2c(=O)n1-c1ccccc1C)c1cccs1,11.8% (active)
20,C[C@@H]1CN([C@H](C)CO)C(=O)c2cc(C#CC3(O)CCCC3)cnc2O[C@H]1CN(C)Cc1ccncc1,0.916% (inactive)
21,O=C(CC(=O)c1cccnc1)c1ccccc1,0.622% (inactive)
22,Cc1cccc(S(=O)(=O)N2CCCCN3[C@@H](CO)[C@H](c4ccc(-c5cccnc5)cc4)[C@@H]3C2)c1,0.453% (inactive)
23,CN1CCN(/N=C/c2ccc(C#N)cc2)CC1,0.047% (inactive)

# — PubChem BioAssay AID652162 (Broad Institute, 2013)
